Drawing on PubChem BioAssay (NCATS), this text covers Potency for 25 compounds.

The structures appear in SMILES notation. Inconclusive results are not listed. The source made the active and inactive calls. Calls come from the whole dose curve; as a rule, active = well fitted curve in the direction sought with a large enough effect; inconclusive = small, poorly fitted or top-dose-only effect, or another doubt; inactive = no such curve, though single readings can be large; an effect the other way counts as inactive or inconclusive.

Assay [1] can be described thus: qHTS of pediatric cancer cell lines to identify multiple opportunities for drug repurposing: Primary screen for TC32 cells (AID 1347089). Note: nearly all actives have a fitted effect of over 60% in size. Note: potency is the fitted concentration of half-maximal effect. An outline of the steps: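 Measured quantity: luminescence from CellTiter-Glo, reflecting metabolically active TC32 cells following 48 h of compound. Curves came straight from multi-point titrations, with 8 or 11 points in primary and 11 in confirmatory screening.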
For orientation: Quantitative high-throughput screening tests each substance at several concentrations.

The nature of assay [2]: qHTS of pediatric cancer cell lines to identify multiple opportunities for drug repurposing: Primary screen for DAOY cells (AID 1347090). Note: nearly all actives have a fitted effect of over 55% in size. Note: potency is the fitted concentration of half-maximal effect. The method, boiled down: (§1)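 Eight- or eleven-point concentration series, 48 h treatment at 37 degrees C in growth media; readout CellTiter-Glo luminescence. Potency and efficacy were taken from the concentration-response curves.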
Assay [3] can be described thus: qHTS of pediatric cancer cell lines to identify multiple opportunities for drug repurposing: Primary screen for A673 cells (AID 1347092). Note: nearly all actives have a fitted effect of over 45% in size. Note: potency is the fitted concentration of half-maximal effect. An outline of the steps:
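Cells are plated, rested 5 h, dosed by pintool, incubated 48 h, then lysed with CellTiter-Glo and read by luminescence. DMSO is the neutral control; bortezomib at 2.3 uM final is the positive control.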

Assay [4] is described as follows: qHTS of pediatric cancer cell lines to identify multiple opportunities for drug repurposing: Primary screen for SK-N-MC cells (AID 1347093). Note: potency is the fitted concentration of half-maximal effect. The method, boiled down: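 Metabolically active cells were quantified by ATP-dependent luminescence (CellTiter-Glo, 15 min at room temperature) following 48 h treatment. Cells had been plated at 500-1,000 per well and settled for 5 h beforehand.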

Assay [5] in a line: qHTS of pediatric cancer cell lines to identify multiple opportunities for drug repurposing: Primary screen for NB-EBc1 cells (AID 1347095). Note: potency is the fitted concentration of half-maximal effect. The method, boiled down: (§2)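 Cells seeded at 500-1,000 cells/well in growth media, rested 5 hours at 37 degrees C, 5% CO2, then dosed; MIPE compounds at 11-point (from 0.78 nM) and NPC at 8-point (from 0.59 nM) final concentrations. Viability by CellTiter-Glo luminescence after 48 hours.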

Assay [6] can be described thus: qHTS of pediatric cancer cell lines to identify multiple opportunities for drug repurposing: Primary screen for U-2 OS cells (AID 1347096). Note: nearly all actives have a fitted effect of over 50% in size. The method, boiled down:
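Cells (500-1,000/well) in growth media were settled 5 h at 37 degrees C, then given compounds for 48 h. Viability was read as CellTiter-Glo luminescence. Primary runs used MIPE at 11 points (0.78 nM-46 µM) and NPC at 8 points (0.59 nM-46 µM); follow-ups used 11 points.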

Assay [7] in a line: qHTS of pediatric cancer cell lines to identify multiple opportunities for drug repurposing: Primary screen for BT-37 cells (AID 1347094). Note: potency is the fitted concentration of half-maximal effect. The method, boiled down: as §2
A short description of assay [8]: qHTS of pediatric cancer cell lines to identify multiple opportunities for drug repurposing: Primary screen for SJ-GBM2 cells (AID 1347091). Note: potency is the fitted concentration of half-maximal effect. The method, boiled down: as §1

For the compound `COc1cc(F)c(C(C)C)cc1-c1ccc(C(F)(F)F)cc1CN1C(=O)O[C@H](c2cc(C(F)(F)F)cc(C(F)(F)F)c2)[C@@H]1C`, the Potency result in assay [1], in assay [2], in assay [3], in assay [4] and in assay [6] was “inactive” throughout. The Potency in assay [5] was 14.8 µM (active).
As for `CN(C)CCOc1ccc(C(=C(CCCl)c2ccccc2)c2ccccc2)cc1`, the Potency result in assay [1], in assay [2], in assay [3], in assay [4], in assay [7] and in assay [6] was “inactive” each time.
Take `CN[C@@H](C)[C@H]1[C@H](O)C[C@@]2(C)[C@@H]3CC[C@H]4C(C)(C)[C@@H](NC)CC[C@@]45C[C@@]35CC[C@]12C`: the Potency entry in assay [1], in assay [2], in assay [8], in assay [7] and in assay [6] was “inactive” throughout.
`CCCC1OC2C[C@@H]3[C@H]4CCC5=CC(=O)C=C[C@]5(C)[C@H]4C(O)C[C@]3(C)[C@]2(C(=O)CO)O1` (some centres undefined): the Potency entry in assay [1], in assay [2] and in assay [3] was “inactive” throughout. The Potency in assay [4] is 20.9 µM (active).
As to `Cc1ccccc1C(C(=O)NC1CCCCC1)N(C(=O)CNc1ccc(C#N)cc1)c1cccc(F)c1` (centres undefined), the Potency entry in assay [1], in assay [2], in assay [3], in assay [7] and in assay [6] was “inactive” each time. Further, the Potency in assay [5] was 23.5 µM (active).
Regarding `O=C(O)c1nc(=O)[nH]c(=O)[nH]1`, the Potency entry in assay [1], in assay [2], in assay [3], in assay [4], in assay [7] and in assay [5] was “inactive” in each case. In assay [6], the Potency result is “inactive”.
As to `COC(=O)[C@H](c1ccccc1Cl)N1CCc2sccc2C1`, the Potency entry in assay [1], in assay [2], in assay [8], in assay [5] and in assay [6] was “inactive” throughout.
For the compound `CCNC(=O)[C@H]1O[C@@H](n2cnc3c(N)nc(NCCc4ccc(CCC(=O)O)cc4)nc32)[C@H](O)[C@H]1O`, the Potency entry in assay [1], in assay [2], in assay [8], in assay [7], in assay [5] and in assay [6] was “inactive” in each case.
As for `COc1ccc(C=CC(=O)Nc2ccccc2C(=O)O)cc1OC`, the Potency result in assay [1], in assay [2], in assay [8], in assay [7] and in assay [6] was “inactive” in each case.
For `CN(C)c1ccccc1CN1CCCN(Cc2ccccc2N(C)C)C1c1ccncc1`, the Potency result in assay [1] and in assay [2] was “inactive” each time. In addition, the results for the Potency in assay [3], in assay [4] and in assay [5] were 18.7 µM (active), 26.4 µM (active) and 20.9 µM (active), respectively.
Consider `CCC(=O)OCC(=O)[C@@]1(OC(=O)CC)[C@@H](C)C[C@@H]2[C@H]3CCC4=CC(=O)C=C[C@]4(C)[C@@]3(F)[C@@H](O)C[C@@]21C`, for which the Potency entry in assay [1], in assay [5] and in assay [6] was “inactive” throughout. In addition, the Potency in assay [2] was 1.18 µM (active); in assay [3], 1.87 µM (active); in assay [4], 0.0372 µM (active).
On to `Cc1ccc2c(c1)C(=O)[C@]1(O)CCN(c3ccccc3)C1=N2`, for which the Potency result in assay [1], in assay [2], in assay [7] and in assay [6] was “inactive” in each case. Further, the Potency in assay [4] is 20.9 µM (active); in assay [5], 7.43 µM (active).
In the case of `O=c1cc(-c2ccc(O)c(O)c2)oc2cc(O)cc(O)c12`, the Potency entry in assay [1], in assay [2], in assay [8], in assay [7], in assay [5] and in assay [6] was “inactive” each time.
For `CCCCN(CCCC)CC(O)c1cc(Cl)cc2c1-c1ccc(Cl)cc1C2=Cc1ccc(Cl)cc1` (centres undefined), the Potency result in assay [1], in assay [2], in assay [3], in assay [7], in assay [5] and in assay [6] was “inactive” throughout.
With `COc1nccc(-c2c(-c3ccc(F)cc3)ncn2C2CCC(O)CC2)n1` (centres undefined), the Potency entry in assay [1], in assay [2], in assay [3], in assay [4] and in assay [6] was “inactive” in each case.
`N[C@@H](CC(=O)N1CCn2c(nnc2C(F)(F)F)C1)Cc1cc(F)c(F)cc1F`: the Potency entry in assay [1], in assay [8], in assay [3], in assay [7], in assay [5] and in assay [6] was “inactive” throughout. In addition, the Potency in assay [4] is 18.7 µM (active).
As to `Cc1cccc(-c2[nH]c(C(C)(C)C)nc2-c2ccc3c(c2)OCO3)n1`, the Potency in assay [1] was 8.29 µM (active); in assay [8] it was 4.69 µM (active); in assay [3], 4.69 µM (active); in assay [4], 2.96 µM (active); in assay [7], 6.11 µM (active).
With `COc1nccc(-c2c(-c3ccc(F)cc3)ncn2C2CCNCC2)n1`, the Potency result in assay [1], in assay [2], in assay [4] and in assay [6] was “inactive” throughout.
Take `CN1CCC(COc2cnc(-c3cccc(Cn4nc(-c5cccc(C#N)c5)ccc4=O)c3)nc2)CC1`: the Potency result in assay [1], in assay [7] and in assay [6] was “inactive” throughout. The Potency is 0.0083 µM (active) in assay [8], 0.148 µM (active) in assay [3] and 0.148 µM (active) in assay [4].
As for `NS(=O)(=O)c1ccc(Nc2nc(OCC3CCCCC3)c3[nH]cnc3n2)cc1`, the Potency entry in assay [1] is “inactive”. The Potency in assay [8] is 26.4 µM (active); in assay [3] it was 23.5 µM (active); in assay [4], 6.62 µM (active).
Take `C[C@@H](N)c1ccc(C(=O)Nc2ccnc3[nH]ccc23)cc1`: the Potency result in assay [1] was “inactive”. Also, the values for the Potency in assay [8], in assay [3] and in assay [4] were 11.8 µM (active), 9.35 µM (active) and 26.4 µM (active), respectively.
With `O=C(O)C1=CO[C@@H](O[C@@H]2O[C@H](CO)[C@H](O)[C@H](O)[C@H]2O)[C@@H]2C(CO)=CC[C@H]12`, the Potency result in assay [1], in assay [8], in assay [3], in assay [4], in assay [7] and in assay [6] was “inactive” in each case.
Regarding `CCC(=O)N1CCN(c2ccc(-n3c(=O)ccc4cnc5ccc(-c6cnc7ccccc7c6)cc5c43)cc2C(F)(F)F)CC1`, the Potency in assay [1] is 0.0739 µM (active); in assay [8], 0.0187 µM (active); in assay [3] it was 0.0118 µM (active); in assay [4] it was 0.0053 µM (active); in assay [7], 0.0217 µM (active); in assay [5] it was 0.0662 µM (active).
Regarding `Nc1ncnc2c1c(-c1cccc(OCc3ccccc3)c1)cn2C1CC(CN2CCC2)C1` (centres undefined), the Potency in assay [1] was 9.3 µM (active). For the same compound, the Potency result in assay [2], in assay [7] and in assay [6] was “inactive” in each case.
For `Fc1ccc(C(c2ccc(F)cc2)N2CCN(CC=Cc3ccccc3)CC2)cc1`, the Potency result in assay [1], in assay [2], in assay [7] and in assay [6] was “inactive” in each case.
